TDP1 cell noCPT: qHTS for Inhibitors of human tyrosyl-DNA phosphodiesterase 1 (TDP1): qHTS in cells in absence of CPT; Potency, µM (doses to about 46.2 µM), actives largely listed as inhibitors; DT40 Tdp1-/- hTDP1 cells, no CPT, ATP luminescence, 48 h; 15% of 420,000 active; also: nearly all actives have a fitted effect of over 55% in size
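Readout: luminescence from CellTiter-Glo after 30 min in the dark at RT. Cells: DT40 Tdp1-/- with stable hTDP1, 400/well. Exposure: compounds alone, ≥48 hr, 37 °C.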
DT40 TDP1 CPT: DT40-hTDP1 cell growth loss with CPT | chicken DT40 Tdp1-/-;hTDP1 cells + 20 nM CPT, ATP luminescence, 48 h | Potency, µM (doses to about 46.2 µM), usual class: inhibitors | 12% of 420,000 active; also: nearly all actives have a fitted effect of over 55% in size
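Chicken DT40 Tdp1-/- cells complemented with human TDP1, 400 cells/well, exposed to compounds plus 20 nM camptothecin for at least 48 h at 37 C; viability read as ATP content by CellTiter-Glo luminescence.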
ASM inhibitor: human S-ASM enzyme inhibition; Potency, µM (titrated, usually from 57.5 µM), actives largely listed as inhibitors; P17405; 0.006% of 340,000 active; placental ASM, HMU-PC fluorogenic substrate, 60 min
Target sequence (P17405 47-631 limits assumed): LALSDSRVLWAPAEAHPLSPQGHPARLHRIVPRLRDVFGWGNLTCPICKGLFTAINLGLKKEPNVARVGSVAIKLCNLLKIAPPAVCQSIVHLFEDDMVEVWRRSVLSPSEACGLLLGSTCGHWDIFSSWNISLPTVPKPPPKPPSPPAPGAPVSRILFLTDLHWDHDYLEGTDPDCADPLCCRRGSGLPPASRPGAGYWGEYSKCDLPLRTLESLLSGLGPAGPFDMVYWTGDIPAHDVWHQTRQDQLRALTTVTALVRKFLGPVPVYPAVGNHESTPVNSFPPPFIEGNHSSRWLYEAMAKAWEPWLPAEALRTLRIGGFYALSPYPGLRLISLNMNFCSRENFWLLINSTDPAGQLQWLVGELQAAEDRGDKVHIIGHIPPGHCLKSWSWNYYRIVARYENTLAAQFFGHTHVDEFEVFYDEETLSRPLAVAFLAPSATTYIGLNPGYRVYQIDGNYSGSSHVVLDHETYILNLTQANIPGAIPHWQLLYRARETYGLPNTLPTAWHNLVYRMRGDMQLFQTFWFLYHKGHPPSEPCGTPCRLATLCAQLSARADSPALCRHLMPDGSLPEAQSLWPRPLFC
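Human placenta-derived ASM enzyme was preincubated with compound for 10 minutes at room temperature, then given fluorogenic substrate HMU-PC0 (9 uM final) for 60 minutes at 37 °C; a pH 10 stop preceded fluorescence reading at Ex 386/Em 447 nm.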
HepG2 viability: counter-screen for TGF-b inhibitors: cytotoxicity in HepG2 cells; HepG2 CAGA-GFP viability, ATP luminescence, 18 h; Potency, µM (series often up to 46.1 µM), most hits filed as cytotoxic; 0.76% of 410,000 active
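HepG2 CAGA-GFP cells (1000/well, DMEM with 1% FBS) received compound, then TGF-beta at 500 pg/mL final, and were incubated 18 hours at 37 degrees C. Viability was read by CellTiter-Glo luminescence. Media-only wells were set as complete cell-killing and DMSO as no toxicity.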
TGFb SMAD3 inh: inhibitors of TGF-b signaling; Potency, µM (titrated, usually from 46.1 µM), most hits filed as inhibitors; 1.2% of 410,000 active; HepG2 CAGA-GFP TGF-b/SMAD3 reporter, GFP fluorescence, 18 h; TGF-beta stimulated, 500 pg/mL final; also: nearly all actives have a fitted effect of over 65% in size
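HEPG2 CAGA-GFP, 1000 cells/well; 2 h settle, 37 C; cpd via pin tool; TGF-b 500 pg/mL final; 18 h, 37 C; GFP imaging ex488/em500-530; %Activity normalised to -TGF-b and +DMSO controls; CRC fit, curve class.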
IL1B secr inh: inflammasome signaling inhibition, IL-1 beta readout; THP-1 LPS/ATP IL-1B secretion, AlphaLISA, 16 h; stronger effect = lower value; 4.7% of 360,000 active; activity change, % at 57.5 µM; AID 743279; in the data active = activity change below about -50%; inconclusive = mostly about -30% to -49%
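THP-1 cells pretreated 1 hr with compounds (up to 57.5 uM final), then stimulated with LPS (250 ng/mL final) plus ATP (1.25 mM final); secreted IL-1B measured by AlphaLISA after 16 hr, decreased signal indicating inhibition.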
A number is an active result; n = inactive; u = inconclusive; x = not tested or not shown. The list is not random: actives were taken first. Their share in the collection is about 19%. Unless noted, calls follow the shape of the dose curve; as a rule, active = well fitted curve in the direction sought with a large enough effect; inconclusive = small, poorly fitted or top-dose-only effect, or another doubt; inactive = no such curve, though single readings can be large; an effect the other way counts as inactive or inconclusive.

SMILES	TDP1 cell noCPT	DT40 TDP1 CPT	ASM inhibitor	HepG2 viability	TGFb SMAD3 inh	IL1B secr inh
CC(NC(=O)C1CCOCC1)c1nnc2n1CCN(Cc1ccc(F)cc1)CC2 (configuration not stated)	n	n	x	x	x	x
NS(=O)(=O)c1cccc(NC(=O)c2ccc(S(=O)(=O)N3CCCCCC3)cc2)c1	u	n	n	n	n	n
Cn1nc(C(C)(C)C)cc1C(=O)N1CCCCC1c1cc(C(=O)NCc2ccc(F)cc2)no1 (configuration not stated)	13µM	20.6µM	x	n	u	n
Cc1cc(C(=O)N/N=C/c2cc(Br)ccc2OC(=O)c2ccccc2)n[nH]1	6.5µM	7.3µM	n	n	n	n
COc1cc(C(=O)Nc2ccc(C(=O)c3ccncc3)cc2)cc(OC)c1OC	23µM	15µM	x	n	n	n
CCCCNC(=O)C[C@@H]1C[C@@]2(C(=O)OCC)CCC=C2N(Cc2ccc3c(c2)OCO3)C1=O	u	u	x	x	x	n
O=C1C(=O)c2ncccc2-c2cccnc21	5.3µM	6µM	x	x	x	x
C[C@H]1COC(=O)[C@H](CC(=O)OC(C)(C)C)C/C=C\C[C@@H](CC(=O)N(CCO)Cc2ccccc2)C(=O)N1	u	u	n	n	n	n
Cc1ccc(N/N=C(/Sc2nnnn2-c2ccccc2)C(=O)c2ccccc2)cc1	u	29.1µM	n	n	u	n
COc1ccc(S(=O)(=O)NCc2ccncc2)cc1NC(=O)c1ccc(Cl)cc1	15µM	16µM	n	n	n	-67
CCCCC(O)(c1ccc(F)cc1)C(CN1CCOCC1)c1ccc(Cl)cc1 (configuration not stated)	u	u	n	n	u	u
O=[N+]([O-])c1ccc(N/N=C/c2ccc(O)c(O)c2O)c(S(=O)(=O)N2CCOCC2)c1	u	4.1µM	n	n	u	n
O=Nc1c(-c2ccccc2)cc2ccccn12	n	u	n	n	u	n
COc1ccc2c(c1)c(CC(=O)Nc1cc(C)ccc1C)c(C)n2C(=O)c1ccc(Cl)cc1	16.4µM	u	n	n	n	n
CC1=NOC(=O)/C1=C/c1ccc2c(c1)OCO2	u	9.2µM	n	n	n	n
CCCNc1c(N)n(-c2ccccc2)c(=O)[nH]c1=O	16µM	u	n	n	n	n
O=C(CSc1nnc(-c2cccnc2)n1-c1ccccc1)Nc1ccccc1	n	u	n	n	n	n
Cc1ccc(NC(=S)N/N=C2/CCCCc3ccccc32)cc1	u	u	n	n	n	n
COCCn1c(=O)[nH]c2cc(C(=O)N3CCN(c4ccc(OC)cc4)CC3)ccc2c1=O	u	n	n	n	n	n
O=C1NC2(CCN(Cc3ccccc3)CC2)Oc2ccccc21	n	n	n	n	n	n
CCOC(=O)[C@]12CCC=C1N(Cc1ccccc1)C(=O)[C@H](CC(=O)NCc1cccc3ccccc13)C2	u	u	x	x	x	n
COc1cc(NC(=O)C2CCN(c3nnc(C)c4c(C)n(-c5ccccc5)nc34)CC2)cc(OC)c1	u	u	x	n	u	x
CCCCNC(=O)C1c2ccccc2OCC(=O)N1Cc1ccc2c(c1)OCO2 (configuration not stated)	u	u	x	x	x	n
CCOC(=O)C1(CC2CCCCO2)CCN(Cc2ccc(OC)cc2F)CC1 (configuration not stated)	21µM	u	n	n	n	n
C/[N+]([O-])=C\c1cccc(OCCN2CCN(c3ncc(C(F)(F)F)cc3Cl)CC2)c1	u	n	n	n	n	-50.8
SMILES	TDP1 cell noCPT	DT40 TDP1 CPT	ASM inhibitor	HepG2 viability	TGFb SMAD3 inh	IL1B secr inh
O=C(NCC1OCCc2ccccc21)c1ccc(NC(=O)c2ccccc2Cl)cc1 (configuration not stated)	u	n	n	n	n	-73
CCOc1ccc(NS(=O)(=O)c2ccc(NC(=S)NC(=O)C(C)C)cc2)cc1	u	20.6µM	n	n	n	n
COc1ccc(-n2nc3c(c2NC(=O)COc2ccccc2)CS(=O)C3)cc1 (configuration not stated)	n	n	n	n	n	n
CNS(=O)(=O)c1cccc(C(=O)NCC(C)(C)N2CCCCC2)c1	n	n	n	n	n	n
CC(=O)c1sc2nc(C)c3c(c2c1N)CCCC3	u	n	n	n	n	x
CC(C)N1CCC1(C)C(=O)Nc1nccc2cccnc12 (configuration not stated)	5.17µM	4.11µM	x	n	n	n
CCCc1nc2c3ccccc3ccn2c1CC(C)(C)C	21µM	9.2µM	x	n	u	n
COc1ccc(C(CC(=O)Nc2ccc(C(C)=O)cc2)N2Cc3ccccc3C2=O)cc1 (configuration not stated)	n	n	x	n	x	x
CCN(c1ccccc1C)S(=O)(=O)c1nnc(NC(=O)c2ccccc2C)s1	18.4µM	u	x	n	u	x
CCN(CC)CCNC(=O)Cn1cnc2sc(C)c(S(=O)(=O)N3CCC(C)CC3)c2c1=O	n	n	n	n	n	n

Assay outcomes as filed in PubChem BioAssay.
